Compound activity (PubChem BioAssay)
Compounds with a hit are over-represented: about 7.4% of the library has one in this group of screens.
DAT uptake mod – modulates human dopamine transporter uptake under cocaine. 1.3% of 110,000 active. LLC-PK1 hDAT cells, [14C]-dopamine uptake with cocaine IC80; actives deviate in either direction. AID 449768. B-score at 10 µM;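 active means Z score or B-score, a plate-position-corrected score, falls beyond the plate's 99.7% confidence bounds, in either direction; inactive means both scores lie inside the 99.7% bounds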
FXIa mix inh – factor XIa (human) inhibition, mixture screen; 0.19% of 62,000 active; inhibition, % at 5 µM; AID 680; purified FXIa, fluorogenic substrate, pooled mixtures; P03951;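 further: each value is inhibition by a whole ten-compound pool holding the compound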
Target sequence (P03951 19-387 limits assumed): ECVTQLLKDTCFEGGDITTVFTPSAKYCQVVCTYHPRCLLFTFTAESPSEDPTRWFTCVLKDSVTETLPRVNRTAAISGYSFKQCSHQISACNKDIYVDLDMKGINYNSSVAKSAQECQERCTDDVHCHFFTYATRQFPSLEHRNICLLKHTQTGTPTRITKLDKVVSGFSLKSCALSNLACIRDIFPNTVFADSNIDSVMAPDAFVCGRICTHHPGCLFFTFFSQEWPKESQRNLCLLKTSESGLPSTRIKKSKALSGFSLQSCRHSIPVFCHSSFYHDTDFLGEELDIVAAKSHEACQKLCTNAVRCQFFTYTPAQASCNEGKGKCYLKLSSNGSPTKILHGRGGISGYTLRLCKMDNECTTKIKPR
Target sequence (P03951 388-625 limits assumed): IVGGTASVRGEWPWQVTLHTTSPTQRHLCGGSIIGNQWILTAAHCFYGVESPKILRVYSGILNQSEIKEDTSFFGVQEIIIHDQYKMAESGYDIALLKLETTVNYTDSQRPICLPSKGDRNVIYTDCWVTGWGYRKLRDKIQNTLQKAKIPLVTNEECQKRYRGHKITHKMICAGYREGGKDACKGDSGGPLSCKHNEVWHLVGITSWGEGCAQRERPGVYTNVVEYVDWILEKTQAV
FXIIa mix inh – blocks human factor XIIa in pooled compound mixtures | AID 684 | 0.2% of 62,000 active | purified FXIIa, fluorogenic substrate | P00748 | inhibition, % at 5 µM
M1 ag – activates the M1 muscarinic receptor. CHO-M1 cells, Fluo-4 calcium fluorescence, agonist mode; active compounds read high. B-score at 10 µM. 3% of 64,000 active. AID 626;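 active means fluorescence rise, raw or as B-score row- and column-corrected plate score, outside the 99.7% band of its plate's samples, either direction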
D1 mod – allosterically modulates the human D1 dopamine receptor; HEK293 D1, CRE-luciferase, dopamine EC30 potentiation; actives deviate in either direction; B-score at 10 µM; 5.9% of 58,000 active; P21728;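 active means luminescence count or its row- and column-corrected plate score outside the 99.7% band of the plate's sample wells, on either side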
M1 antagonist – M1 muscarinic receptor (rat) antagonism | B-score at 10 µM | P08482 | CHO-M1 cells, Fluo-4 calcium, ACh EC80 antagonist mode; active compounds read low | 3.4% of 64,000 active;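 active means calcium fluorescence response, raw or row-and-column corrected B-score, differing from the plate sample mean either way at a set confidence level, mostly lower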
Large screens that a line does not name were inactive. Unless noted, no stated cut-off is given here; in the data, active means inhibition above about 20% (passing the limit was not always enough); inactive means the rest.

O=S(=O)(NCc1ccccc1)c1cccc(S(=O)(=O)N2CCOCC2)c1	none (no result: FXIa mix inh, FXIIa mix inh, M1 ag, D1 mod, M1 antagonist)
CC(C)CC(=O)Nc1ccc(F)c(Cl)c1	none
CN1C(=O)C(O)(C2COC(C)(C)CC2=O)c2cc(Br)ccc21 (stereo not given)	none
CC1CCCN(c2ncnc3c2cnn3-c2ccccc2)C1 (stereo not given)	D1 mod -7.6
CC1C2C(C)N(C)C(=O)N(C)C2N(C)C(=O)N1C (stereo not given)	none
COc1ccccc1NC(=O)CN1C(=O)C2(OCCCO2)c2ccccc21	D1 mod -2.6
Cc1nn2cc(-c3ccccc3)nc2s1	D1 mod -3.9
COc1ccccc1OCC(O)Cn1c(=N)n(Cc2ccccc2)c2ccccc21 (stereo not given)	D1 mod -4.7 (no result: FXIa mix inh, FXIIa mix inh)
CSCC[C@H](NC(=O)OC(C)(C)C)c1nnc(SCC(N)=O)o1	D1 mod -2.2
Cn1c(=O)n(Cc2ccccc2)c(=O)c2c1nc(NCC1CCCO1)n2Cc1ccccc1 (stereo not given)	none
CCOC(=O)Cc1csc(NC(=O)CSc2ncnc3c2cnn3-c2ccc(OC)cc2)n1	D1 mod -4.2
CCOc1ccccc1OCCCOc1ccc([N+](=O)[O-])cc1Cl	none (no result: FXIa mix inh, FXIIa mix inh, M1 ag, D1 mod, M1 antagonist)
CCc1nnc(NC(=O)CCC(=O)N2CCN(CCc3ccccc3)CC2)s1	none (no result: D1 mod)
Cc1ccc(Cn2nnc3c(=O)[nH]c(C4CCN(S(=O)(=O)c5ccccc5)CC4)nc32)cc1	DAT uptake mod 2.9
O=C(COc1ccc(Cl)cc1)N1CCN(c2ncccn2)CC1	none
CCOC(=O)N1CCC(NC(=O)c2ccc3snnc3c2)CC1	DAT uptake mod 2.8
O=C(c1cn(-c2ccccc2)nc1-c1ccccc1)N1CCOCC1	none
CCOC(=O)c1cnc(SCc2nc(N)nc(Nc3ccc(F)cc3)n2)nc1N	none
O=C(Nc1nccs1)C1CCCN(S(=O)(=O)c2cccnc2)C1 (stereo not given)	none
Cc1ccc(N2C(=O)C(c3c(C)[nH]n(-c4ccccc4)c3=O)(C(F)(F)F)C3=C2CC(C)(C)CC3=O)cc1 (stereo not given)	DAT uptake mod -5.1 (no result: FXIa mix inh, FXIIa mix inh, M1 ag, D1 mod, M1 antagonist)
Cc1ccc(-c2csc(NC(=O)c3cccc(S(=O)(=O)N4CCN(C)CC4)c3)n2)cc1	none (no result: FXIa mix inh, FXIIa mix inh)
CCOC(=O)c1c(NC(=O)c2ccn(CC)n2)sc2c1CCCC2	none
COC(=O)C1=C(C)N(C)C(C)=C(C(=O)OC)C1c1ccccc1C	FXIa mix inh 24
Cc1cccc(N(CC(=O)NC2CCCC2)C(=O)CCCC(=O)Nc2ccccn2)c1	none
Cc1ccc(N2C(=O)[C@@H]3Cc4ccccc4CN3C2=O)cc1	none
COc1ccc(NC(=O)c2ccccc2NC(=O)C2CCCO2)cc1 (stereo not given)	DAT uptake mod -9
Cc1ccccc1CS(=O)(=O)CCC(=O)NCCN1CCN(c2cccc(Cl)c2)CC1	D1 mod -3.6 (no result: DAT uptake mod)
O=C(CSc1nnc(CNC(=O)c2c(F)cccc2Cl)o1)Nc1ccc2c(c1)OCCO2	none
Cc1ccccc1OCC(=O)NN1Cc2ccccc2C1=N	none (no result: FXIa mix inh, FXIIa mix inh, M1 ag, D1 mod, M1 antagonist)
Nc1c(C(=O)NC2CCCCC2)nsc1C(=O)OCC(=O)NC1CCCCC1	none
OC(CN1C2=NCCN2c2ccccc21)c1ccc(Br)cc1 (stereo not given)	D1 mod -5
CCOC(=O)c1cc(NC(=O)Nc2ccc(OC)c(OC)c2)c(C)nc1C	FXIa mix inh 29
Cc1ccccc1-n1c(SCc2c(C)noc2C)nnc1-c1c[nH]c2ccccc12	D1 mod -6.2
Cc1nnc(SCC(=O)Nc2cccc(C(F)(F)F)c2)[nH]c1=O	none
CCOC(=O)N1CCN(C(=O)C(CC(C)C)NC(=O)C2CCCCC2)CC1 (stereo not given)	none (no result: D1 mod)
O=C(Nc1ccncc1)C1COc2ccccc2O1 (stereo not given)	none
CN(CC(=O)Nc1ccc(C#N)cc1)Cc1ccc(Cl)cc1	none
OC(COc1ccc2ccccc2c1)CN1CCCC1 (stereo not given)	none
COc1ccc(-n2nnnc2SCc2nc3ccccc3s2)cc1	DAT uptake mod 4.1 (no result: FXIa mix inh, FXIIa mix inh, M1 ag, D1 mod, M1 antagonist)
C=CCc1c(C)[nH]c(=S)c(C#N)c1C	none
Cc1onc(-c2ccccc2Cl)c1C(=O)Nc1nnc(-c2ccc(F)cc2)s1	DAT uptake mod 2.7 (no result: D1 mod)
CC(C)OC(=O)C1C(=O)CC(C)(O)C(C(=O)OC(C)C)C1c1ccc(F)cc1 (stereo not given)	none (no result: FXIa mix inh, FXIIa mix inh, M1 ag, D1 mod, M1 antagonist)
COc1ccc(-n2c(CNC(=O)c3ccc(S(=O)(=O)N4CCCC4)cc3)n[nH]c2=S)cc1	FXIIa mix inh 22 (no result: M1 ag, D1 mod, M1 antagonist)
CCOc1ccc(NCc2nnc(SCc3ccccc3Cl)n2-c2ccccc2)cc1	DAT uptake mod -12 (no result: FXIa mix inh, FXIIa mix inh, M1 ag, D1 mod, M1 antagonist)
COc1ccc(N/C(C)=C2/C(=O)C(=O)N(CCO)C2c2ccc(Br)cc2)cc1 (stereo not given)	none (no result: D1 mod)
COc1cccc(CNn2cnnc2)c1OCc1ccc(F)cc1	D1 mod -4.9
CCCCC(=O)NC1(C(F)(F)F)C(=O)Nc2c1c(=O)n(C)c(=O)n2C (stereo not given)	M1 antagonist 1.5
CN(C)C(=O)N1CCCC(C(=O)NCc2ccc(F)cc2Cl)C1 (stereo not given)	none
Cc1cc(C(=O)CSc2nnc(-c3cccs3)o2)c(C)n1-c1ccccc1	D1 mod -3.6
CCN(CC)S(=O)(=O)c1cc(C(=O)Nc2ccc(Cl)cn2)ccc1C	none
COc1ccccc1C1NC(=O)NC(C)=C1C(C)=O (stereo not given)	FXIIa mix inh 72
CCC(=O)Nc1ccc2nc(SCC(=O)N3CCCC3)sc2c1	none
O=C(Cc1ccc(S(=O)(=O)N2CCOCC2)s1)NCC1CCCCC1	D1 mod -7
COCCn1c(C)cc(C(=O)CSc2ccc3ccccc3n2)c1C	none (no result: FXIa mix inh, FXIIa mix inh, M1 ag, D1 mod, M1 antagonist)
O=C(CCN1CCN(CCO)CC1)Nc1ccc(OCc2ccccc2)cc1	none
CCCCNC(=O)CSc1nc2ccccc2c(=O)n1CC1COc2ccccc2O1 (stereo not given)	none (no result: FXIa mix inh, FXIIa mix inh, M1 ag, D1 mod, M1 antagonist)
COCCCNc1oc(COc2ccc(Cl)cc2Cl)nc1C#N	DAT uptake mod 2.2
COc1ccc2nc(-c3ccccc3)[nH]c2c1	D1 mod -5.3
CCC(C)Nc1nc(-c2cccc(OC)c2O)nc2ccccc12 (stereo not given)	DAT uptake mod 3.7 (no result: FXIa mix inh, FXIIa mix inh, D1 mod)
Cc1cccc(N(CC(=O)NC2CCCCC2)C(=O)CCCC(=O)Nc2ccccn2)c1	DAT uptake mod 2.2 (no result: FXIa mix inh, FXIIa mix inh, M1 ag, D1 mod, M1 antagonist)
O=C(NCCc1csc(-c2ccccc2)n1)c1cccs1	D1 mod -5.1
COC(=O)NC(NC(=S)Nc1ccc([N+](=O)[O-])cc1)C(Cl)(Cl)Cl (stereo not given)	DAT uptake mod -2.8 (no result: FXIa mix inh, FXIIa mix inh, M1 ag, D1 mod, M1 antagonist)
COc1cc(N2CCCC2)c(OC)cc1/C=c1/sc2nc3ccccc3n2c1=O	M1 ag 13 (no result: DAT uptake mod, FXIa mix inh, FXIIa mix inh)
Cc1ccc(C(=O)Nc2ncc(Cc3ccccc3)s2)o1	D1 mod -2.8
CC(C)(C)c1ccc(Cn2nnc3c(=O)[nH]c(C4CCN(C(=O)Cc5cccs5)CC4)nc32)cc1	DAT uptake mod 3.3
Clc1ccc(CNc2nnnn2-c2ccccc2)c(Cl)c1	none (no result: FXIa mix inh, FXIIa mix inh, M1 ag, D1 mod, M1 antagonist)
CC(C)(C)C(=O)Cn1c(=N)n(Cc2ccccc2)c2ccccc21	D1 mod -3.3
COc1ccc(Cn2nnnc2CN(Cc2cc3ccc(C)cc3[nH]c2=O)C2CCCC2)cc1	none
O=c1[nH]c2cc3c(cc2cc1CN(Cc1nnnn1CC1CCCO1)C1CCCC1)OCO3 (stereo not given)	D1 mod -3.3 (no result: DAT uptake mod)
CCN1CC=C2C(C#N)=C(N)C(C#N)(C#N)C(c3cc(Cl)ccc3Cl)C2C1 (stereo not given)	M1 ag 35 (no result: DAT uptake mod)
